Reference: PubChem BioAssay

experiment: hit retest on RPL19A-GFP reporter strain – cell-based, S. cerevisiae, flow cytometry, cherry picks, mother/daughter gates, confirmation (AID 2270); details: 3 h, measured here: daughter cell gate, at 10 µM, stronger effect = lower value, 100 = same GFP as DMSO wells

Structure (SMILES) | GFP response vs DMSO [%]
N=c1n(CCN2CCCCC2)c2ccccc2n1CC(=O)c1ccc(Cl)c(Cl)c1 | 99
COc1cc(NC(=O)c2ccccc2F)ccc1NC(=O)c1cc2ccccc2o1 | 90.2
CCCC(=O)Nc1ccc(NC(=O)c2cc3ccccc3o2)c(OC)c1 | 98.4
Cc1ccc(NC(=O)CCCSc2nc3ccccc3[nH]2)cc1 | 99.1
COc1ccc2c(c1)C=Cc1ccccc1O2 | 97.6
Cc1ccc(-n2nc(C)c3c(C)c(CCC(=O)O)c(C)nc32)cc1 | 100
Oc1ccc(/C=N/Nc2nc(-c3cccnc3)nc3ccccc23)c(O)c1 | 95.3
CCCOc1ccc(N2C(=O)CC(SCCN)C2=O)cc1 (stereo not given) | 92.9
CCN(CC)C(=O)c1ccc(-c2cccs2)s1 | 94.6
O=C(COc1ccccc1[N+](=O)[O-])Nc1ccc(NC(=O)c2cc3ccccc3o2)cc1 | 98.9
COCCNC(=O)c1ccccc1-c1nc(-c2ccccc2Cl)no1 | 97.1
COc1ccc(N2C(=O)CC(Sc3ncn[nH]3)C2=O)c(OC)c1 (stereo not given) | 112
COc1ccc(N=Nc2ccc(O)c3ncccc23)cc1 | 100
COc1cc(NC(=O)c2ccccc2)ccc1NC(=O)c1cc2ccccc2o1 | 98.7
CS(=O)(=O)N1N=C(c2ccco2)CC1c1ccc(Br)cc1 (stereo not given) | 98.1
CCN(C(=O)c1ccccc1Cl)c1ccccc1 | 99
Cc1ccc(NC(=S)N/N=C/c2c(C)[nH]c3ccccc23)cc1 | 97
CCc1nnc(NC(=O)c2nc(S(=O)(=O)Cc3cccc(C)c3)ncc2Cl)s1 | 93.1
O=C(NCc1ccc2c(c1)OCO2)c1nc(S(=O)(=O)Cc2ccccc2)ncc1Cl | 96.2
COc1ccccc1-c1noc(-c2cc(OC)c(OC)c(OC)c2)n1 | 96.4

Structure (SMILES) | GFP response vs DMSO [%]
N#C/C(=C\c1c(N2CCCCC2)nc2ccccn2c1=O)C(=O)NCc1ccco1 | 98.8
COc1cc(NC(=O)c2ccc(Br)cc2)ccc1NC(=O)c1cc2ccccc2o1 | 99
CCOC(=O)CS(=O)(=O)c1nc(-c2ccc(F)cc2)cc(C(F)(F)F)n1 | 113
CC[n+]1c(/C=C/c2ccc(N(C)C)cc2)ccc2ccccc21 | 96.6
CCOc1cc(/C=N/Nc2nc(C)cc(=O)[nH]2)ccc1O | 102
Cc1ccc(/C=C/C(=O)c2ccccc(=O)c2O)c(C)c1 | 112
COc1ccc(-c2ccc(S(=O)(=O)N3CCOCC3)cc2)cc1 | 93.9
CCNC(=O)c1ccccc1-c1nc(-c2ccccc2Cl)no1 | 94.7
O=C(OCC(=O)N1CCN(C(=O)c2ccco2)CC1)c1cc(-c2ccccc2)nc2ccccc12 | 66.6
Cc1nnc(NC(=O)c2ccc(S(=O)(=O)N3CCCCCC3)cc2)o1 | 99.3
NC(N)=N/N=C/c1ccc(OCc2ccc(Cl)cc2Cl)cc1 | 82.8
Cc1noc(/C=C/c2cccnc2)c1[N+](=O)[O-] | 104
NC(=O)c1ccccc1OCC(=O)c1ccc(Cl)cc1 | 101
CCc1nnc(NC(=O)c2nc(S(=O)(=O)Cc3ccc(C)cc3)ncc2Cl)s1 | 99.1
CN1/C(=C\C(=O)c2cccc(S(=O)(=O)N3CCCCC3)c2)C(C)(C)c2ccccc21 | 97.6
Cc1n[nH]c(C)c1N1C(=O)c2cccc3c(Br)ccc(c23)C1=O | 100
Cc1nnc(N2C(=O)c3cccc4cccc(c34)C2=O)s1 | 93.3
CS(=O)(=O)N1CCc2cc(C(=O)Nc3ccc(COCC(F)(F)F)cc3)ccc21 | 104
O=[N+]([O-])c1ccc(Sc2ccccc2Cl)nc1 | 104
CC(=O)Oc1ccc(N2C(=O)C3C4C=CC(CO)(O4)C3C2=O)cc1 (stereo not given) | 104
